Assay results: PubChem BioAssay (Tox21)
Results filed as inconclusive are left out. Active and inactive are the calls of the source. Calls follow the shape of the dose curve; as a rule, active = well fitted cell-killing curve with a large enough effect in the repeat runs; inconclusive = weak or mixed curves; inactive = flat fitted curve, though single readings scatter.

assay: qHTS assay to identify small molecule antagonists of the estrogen related receptor (ERR) signaling pathway from Tox21 library - cell viability counter screen (AID 1224834); settings: ERR reporter cells viability, CellTiter-Fluor, 17.5 h; series mostly up to 92.4 µM; viability change, negative = cytotoxic: at the top concentration; also: nearly all actives have a fitted effect of over 30% in size
From the text: National Center for Advancing Translational Sciences [NCATS]
NIH Chemical Genomics Center [NCGC]
U.S. Environmental Protection Agency [EPA]
National Institutes of Environmental Health Sciences [NIEHS]
National Toxicology Program [NTP]
U.S. Food and Drug Administration [FDA]
Estrogen related receptors (ERRs), the first orphan nuclear receptors discovered, play an important role in the control of cellular energy metabolism. ERRs are required for high-energy production in response to the environmental challenges. ERR-alpha was also identified as an adverse marker for breast cancer progression; ERR-alpha-positive tumors have a poor prognosis. To screen and to identify environmental compounds that perturb the ERR signaling pathways could provide valuable information for potential therapeutic or preventive measures in the treatment of metabolic disease. To differentiate true ERR antagonists or agonist from cytotoxic substances, the assay is multiplexed with cell viability assay.
Tox21 Assay Protocol Summary:
The ERR cells were dispensed at 2,000 cells/5 ul/well in 1536-well white plates using a Multidrop dispenser. After the assay plates were incubated at a 37 C/5% CO2 incubator for 6 hours, 23 nL of compounds dissolved in DMSO, positive and negative controls or DMSO only was transferred to the assay plate by a pin tool. The plates were incubated at 37 C for 17.5 hours. 1 ul/well of CellTiter-Fluor reagent was added into the assay plates using a Flying Reagent Dispenser. After 30-minute incubation at 37 C/5% CO2, the fluorescence intensity in the plates was measured using a ViewLux plate reader.
% is scaled to controls: 0 for no effect and ±100 for the full control effect; potency is read from the fitted curve at half-maximal effect.

| SMILES | viability change, negative = cytotoxic | Potency |
| --- | --- | --- |
| CCCCOC(O)CC (stereo not given) | 3.81% (inactive) | – |
| CCN(CC)CCOC(=O)C1(c2ccccc2)CCCC1 | -3.88% [at 42.5 µM] (inactive) | – |
| CC1(C)[C@H]2CC[C@]1(C)[C@H](O)C2 | 0.552% (inactive) | – |
| CCc1nn(C2CCCCC2)c2cc(C3(C#N)CCC(C(=O)O)CC3)ccc12 (stereo not given) | – | 48.6 µM (active) |
| CC[C@]12CCCN3CCc4c(n(c5ccccc45)C(=O)C1)[C@@H]32 | – | 9.44 µM (active) |
| C[C@@H](C1=C(CCN(C)C)Cc2ccccc21)c1ccccn1 | -6.94% [at 42.5 µM] (inactive) | – |
| CN(C)CC/C=C1\c2ccccc2COc2ccccc21 | -8.38% [at 42.5 µM] (inactive) | – |
| CC[C@H](C)[C@H](N)C(=O)O | 3.11% [at 42.5 µM] (inactive) | – |
| C1=Cc2ccccc2C1 | 8.29% (inactive) | – |
| O=C(CCN1CCN2CCCC2C1)N1c2ccccc2Sc2ccc(Cl)cc21 (stereo not given) | -8.93% [at 19 µM] (inactive) | – |
| CCC(=O)OC(C)(C)C1CC=C(C)CC1 (stereo not given) | 1.87% (inactive) | – |
| COc1ccc(OC)c(OC)c1 | 2.77% (inactive) | – |
| O=C=NC1CCC(CC2CCC(N=C=O)CC2)CC1 (stereo not given) | -9.27% (inactive) | – |
| O=c1[nH]cnc2ccccc12 | -15.9% (inactive) | – |
| c1ccc(-c2nc[nH]c2-c2ccccc2)cc1 | -0.555% [at 42.5 µM] (inactive) | – |
| COCCOCCOCCOCCOC | 1.59% (inactive) | – |
| CC(C)(C)C1CCCCC1O (stereo not given) | 4.73% (inactive) | – |
| CC(C)(C)c1cc(CCC(=O)OCC(COC(=O)CCc2cc(C(C)(C)C)c(O)c(C(C)(C)C)c2)(COC(=O)CCc2cc(C(C)(C)C)c(O)c(C(C)(C)C)c2)COC(=O)CCc2cc(C(C)(C)C)c(O)c(C(C)(C)C)c2)cc(C(C)(C)C)c1O | 8.02% [at 42.5 µM] (inactive) | – |
| Cc1cc(O)ccc1N | – | 15.4 µM (active) |
| Cc1cccc(C(C)(C)C)c1O | 0.479% (inactive) | – |

| SMILES | viability change, negative = cytotoxic | Potency |
| --- | --- | --- |
| Cn1c(N)nc2nc[nH]c2c1=O | -14.2% (inactive) | – |
| O=S1(=O)N=C(O)c2ccccc21 | 1.39% [at 42.5 µM] (inactive) | – |
| N#CCCNCCC#N | -2.72% (inactive) | – |
| OC(CCN1CCCCC1)(c1ccccc1)C1CCCCC1 (stereo not given) | -8.27% [at 42.5 µM] (inactive) | – |
| OCCC1CCCCN1 (stereo not given) | 0.688% (inactive) | – |
| CCN1CCC[C@H]1CNC(=O)c1c(OC)ccc(Br)c1OC | -0.0341% [at 42.5 µM] (inactive) | – |
| Cl/C(=C\n1cncn1)c1ccc(Cl)cc1Cl | 1.21% [at 42.5 µM] (inactive) | – |
| CC(C)c1cccc(C(C)C)c1NC(=O)NS(=O)(=O)c1cc(C(C)(C)O)co1 | 1.5% (inactive) | – |
| Cn1c(=O)c2c(ncn2CC(O)CO)n(C)c1=O (stereo not given) | -2.22% [at 42.5 µM] (inactive) | – |
| CCCCCCCCCC(=O)OCC | 1.15% (inactive) | – |
| COc1ccccc1OC(=O)Oc1ccccc1OC | -3.37% [at 42.5 µM] (inactive) | – |
| CC(=O)O[C@@H]1C(=O)O[C@@H]2[C@H]1OC(=O)[C@@H]2OC(C)=O | -5.71% [at 42.5 µM] (inactive) | – |
| C=Cc1c(C)c2cc3[nH]c(cc4nc(cc5nc(cc1[nH]2)C(C)=C5CCC(=O)O)C(CCC(=O)O)=C4C)c(C)c3C=C | – | 23.7 µM (active) |
| CCOC(=O)C1=NN(c2ccccc2)C(=O)C1 | 1.05% (inactive) | – |
| CCCCCCCCCCCCCCC1CO1 (stereo not given) | 0.509% (inactive) | – |
| CCCCCC/C=C/C=O | 2.09% (inactive) | – |
| CCOC(=O)CC(C)C | 3.67% (inactive) | – |
| C=CC(C)(CCC=C(C)C)OC(=O)c1ccccc1 (stereo not given) | 0.0328% (inactive) | – |
| CC(C)CCCC(C)CCO (stereo not given) | 0.313% (inactive) | – |
| Cc1ccc(C(N)=O)cc1N | 4.13% (inactive) | – |
